Reference: PubChem BioAssay (NCI)
About 83,000 compounds went through this panel and 20% of them were active in at least one assay; those are over-represented in the sample as a whole.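 Each cell line was grown in a 96-well plate and treated with one concentration of compound for 48 hours. Values below 10 were considered active.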 Activity calls are given as the source filed them.

Key:
Experiment in all cases: NCI-60 one-dose screen, 48 h (100 = growth as untreated, 0 = no growth, -100 = all killed)
Conditions in all cases: 10 µM unless noted
SR leukemia = test system: SR leukemia
RPMI-8226 leukemia = test system: RPMI-8226 leukemia
OVCAR-8 ovarian = test system: OVCAR-8 ovarian
OVCAR-5 ovarian = test system: OVCAR-5 ovarian
OVCAR-4 ovarian = test system: OVCAR-4 ovarian
SK-OV-3 ovarian = test system: SK-OV-3 ovarian
IGROV1 ovarian = test system: IGROV1 ovarian
OVCAR-3 ovarian = test system: OVCAR-3 ovarian
HS 578T breast = test system: HS 578T breast
NCI/ADR-RES ovarian = test system: NCI/ADR-RES ovarian
T-47D breast = test system: T-47D breast
BT-549 breast = test system: BT-549 breast
MDA-MB-435 melanoma = test system: MDA-MB-435 melanoma
SW-620 colon = test system: SW-620 colon
MCF7 breast = test system: MCF7 breast
HCT-116 colon = test system: HCT-116 colon
HCC-2998 colon = test system: HCC-2998 colon
KM12 colon = test system: KM12 colon
MDA-MB-468 breast = test system: MDA-MB-468 breast

Measured: growth

O=CNc1ccc(-n2cnc3cc(-c4ccc(O)cc4)ccc32)cc1
inactive: SR leukemia 55.9% | RPMI-8226 leukemia 66.1% | OVCAR-8 ovarian 82.4% | OVCAR-5 ovarian 94.7% | OVCAR-4 ovarian 74.9% | SK-OV-3 ovarian 111% | IGROV1 ovarian 118% | OVCAR-3 ovarian 68.6% | HS 578T breast 93.3% | NCI/ADR-RES ovarian 81.6% | T-47D breast 63.6% | BT-549 breast 93.3% | MDA-MB-435 melanoma 82.8% | SW-620 colon 101% | MCF7 breast 71.8% | HCT-116 colon 85.6% | HCC-2998 colon 102% | KM12 colon 32.4% | MDA-MB-468 breast 86.1%

O=C(NNC(=S)NC(=O)c1ccccc1)c1ccc(OCc2nc3ccc(Cl)cc3[nH]2)cc1
active: SR leukemia 0.144% | RPMI-8226 leukemia 5.01% | OVCAR-8 ovarian -9.91% | OVCAR-5 ovarian -43.7% | SK-OV-3 ovarian -17.5% | IGROV1 ovarian -46.5% | HS 578T breast 3.54% | NCI/ADR-RES ovarian -25.3% | BT-549 breast -51.8% | MDA-MB-435 melanoma -51.2% | MCF7 breast 3.67% | HCT-116 colon -34.6% | HCC-2998 colon -80.3% | KM12 colon -3.11% | MDA-MB-468 breast -41%
inactive: OVCAR-4 ovarian 16.3% | OVCAR-3 ovarian 10.5% | T-47D breast 10.2% | SW-620 colon 19.8%

Nc1ccc(-c2ccc3ncnc(N4CCc5cc(F)c(Cl)cc54)c3c2)cn1
active: SR leukemia 0.174% | RPMI-8226 leukemia 6.22% | SK-OV-3 ovarian 1.92% | IGROV1 ovarian -46% | OVCAR-3 ovarian 4.61% | HS 578T breast -15.8% | BT-549 breast -9.19% | MCF7 breast 8.53% | HCT-116 colon -52.9% | MDA-MB-468 breast -78%
inactive: OVCAR-8 ovarian 42.5% | OVCAR-5 ovarian 20.6% | OVCAR-4 ovarian 34.6% | NCI/ADR-RES ovarian 30% | T-47D breast 10.7% | MDA-MB-435 melanoma 28% | SW-620 colon 55.8% | HCC-2998 colon 38.2% | KM12 colon 35.6%

COc1ccccc1Nc1nnc(-c2c[nH]c3ccccc23)o1
inactive: OVCAR-8 ovarian 11.8% | OVCAR-5 ovarian 32.1% | OVCAR-4 ovarian 64.3% | SK-OV-3 ovarian 15.4% | IGROV1 ovarian 16.8% | OVCAR-3 ovarian 12.9% | T-47D breast 16.6% | BT-549 breast 39.7% | SW-620 colon 40.9% | MCF7 breast 10.6% | HCT-116 colon 12.5%
active: SR leukemia 1.74% | RPMI-8226 leukemia -12.4% | HS 578T breast 9.82% | NCI/ADR-RES ovarian -35.9% | MDA-MB-435 melanoma -40.8% | HCC-2998 colon 7.55% | KM12 colon 2.26% | MDA-MB-468 breast -25.4%

COc1cc(CNC(=O)C[C@H](C)CCC=C(C)C)ccc1OCc1cn(-c2ccc(Br)cc2)nn1
inactive: SR leukemia 63.8% | RPMI-8226 leukemia 69.3% | OVCAR-8 ovarian 47.5% | OVCAR-5 ovarian 105% | OVCAR-4 ovarian 49.5% | SK-OV-3 ovarian 64% | IGROV1 ovarian 89.9% | OVCAR-3 ovarian 105% | HS 578T breast 73.8% | NCI/ADR-RES ovarian 52.1% | T-47D breast 49.3% | BT-549 breast 93.6% | MDA-MB-435 melanoma 98.3% | SW-620 colon 91.7% | MCF7 breast 60.2% | HCT-116 colon 41.9% | HCC-2998 colon 95.8% | KM12 colon 94.6% | MDA-MB-468 breast 46.7%

N#Cc1ccc(C(=O)NNC(=O)CSc2nc3sc4c(c3c(=O)n2-c2ccc(Cl)cc2)CCCC4)cc1
inactive: SR leukemia 47.6% | RPMI-8226 leukemia 54.6% | OVCAR-8 ovarian 34.4% | OVCAR-5 ovarian 31.9% | OVCAR-4 ovarian 73.8% | SK-OV-3 ovarian 72.7% | IGROV1 ovarian 30.7% | OVCAR-3 ovarian 91.8% | HS 578T breast 59.4% | NCI/ADR-RES ovarian 67.3% | T-47D breast 58.6% | BT-549 breast 22.7% | MDA-MB-435 melanoma 63.7% | SW-620 colon 60.3% | MCF7 breast 63% | HCT-116 colon 37.5% | KM12 colon 91.2% | MDA-MB-468 breast 92%

COc1c(F)ccc(C(=O)Nc2ccc3nc(NC(=O)C4CCCN(S(=O)(=O)c5ccc(C(C)(C)C)cc5)C4)sc3c2)c1F (stereo not given)
inactive: SR leukemia 17.3% | RPMI-8226 leukemia 44.3% | OVCAR-8 ovarian 84.9% | OVCAR-5 ovarian 81.3% | OVCAR-4 ovarian 54% | SK-OV-3 ovarian 80.8% | IGROV1 ovarian 55.5% | OVCAR-3 ovarian 83.9% | HS 578T breast 58.2% | NCI/ADR-RES ovarian 67.6% | T-47D breast 42.5% | BT-549 breast 60.4% | MDA-MB-435 melanoma 76.7% | SW-620 colon 88.5% | MCF7 breast 41.5% | HCT-116 colon 58.3% | HCC-2998 colon 84.8% | KM12 colon 68.4% | MDA-MB-468 breast 86.7%

O=c1[nH]c2ccccc2cc1CSc1ccccc1Nc1nccc(-c2ccc3c(c2)OCO3)n1
inactive: SR leukemia 103% | RPMI-8226 leukemia 92.2% | OVCAR-8 ovarian 46.8% | OVCAR-5 ovarian 99.5% | OVCAR-4 ovarian 25.4% | SK-OV-3 ovarian 82.7% | IGROV1 ovarian 99.2% | OVCAR-3 ovarian 83.9% | HS 578T breast 34.7% | NCI/ADR-RES ovarian 53.1% | T-47D breast 83.6% | BT-549 breast 67.6% | MDA-MB-435 melanoma 98.8% | SW-620 colon 93.2% | MCF7 breast 69.2% | HCT-116 colon 93.2% | HCC-2998 colon 116% | KM12 colon 99.3% | MDA-MB-468 breast 84.4%

Cc1ccc(C2CC(c3ccc(NC(=S)Nc4ccccc4)cc3)=NN2c2ccc(S(N)(=O)=O)cc2)cc1 (stereo not given)
active: RPMI-8226 leukemia 7.06% | OVCAR-3 ovarian 2.37% | NCI/ADR-RES ovarian 7.5% | BT-549 breast -10% | MCF7 breast 2.64% | HCC-2998 colon -16.9% | KM12 colon 2.95% | MDA-MB-468 breast 9.79%
inactive: SR leukemia 17.8% | OVCAR-8 ovarian 26% | OVCAR-5 ovarian 16.2% | OVCAR-4 ovarian 27.1% | SK-OV-3 ovarian 41.5% | IGROV1 ovarian 19.2% | HS 578T breast 31.7% | T-47D breast 24.5% | MDA-MB-435 melanoma 23.6% | SW-620 colon 19.8% | HCT-116 colon 10.1%

NS(=O)(=O)c1ccc(Nc2nc(N/N=C/c3cc(Br)c(O)c(Br)c3)nc(Nc3ccccc3)n2)cc1
inactive: RPMI-8226 leukemia 79.4% | OVCAR-8 ovarian 57.7% | OVCAR-5 ovarian 106% | OVCAR-4 ovarian 71.2% | SK-OV-3 ovarian 99.7% | IGROV1 ovarian 59.5% | OVCAR-3 ovarian 20.2% | NCI/ADR-RES ovarian 98% | T-47D breast 25.5% | MDA-MB-435 melanoma 56.5% | SW-620 colon 41.2% | MCF7 breast 37.7% | HCT-116 colon 28.9% | KM12 colon 61.7%
active: SR leukemia -12.1% | HS 578T breast -8.25% | BT-549 breast -14.3% | HCC-2998 colon 5.2% | MDA-MB-468 breast -57.4%

CCOC(=O)/C(F)=C/C1CC1CCc1ccc(OCC)cc1 (stereo not given)
inactive: SR leukemia 78.6% | RPMI-8226 leukemia 99.3% | OVCAR-8 ovarian 101% | OVCAR-5 ovarian 108% | OVCAR-4 ovarian 94.8% | SK-OV-3 ovarian 75.3% | IGROV1 ovarian 92.5% | OVCAR-3 ovarian 103% | HS 578T breast 94.5% | NCI/ADR-RES ovarian 101% | T-47D breast 74.7% | BT-549 breast 106% | MDA-MB-435 melanoma 99% | SW-620 colon 92% | MCF7 breast 85.7% | HCT-116 colon 93.7% | HCC-2998 colon 90.5% | KM12 colon 83.9% | MDA-MB-468 breast 71.6%

COc1sc(/C=N/NC(=O)c2[nH]c3ccc(Br)cc3c2-c2ccccc2)cc1Br
inactive: OVCAR-8 ovarian 12% | OVCAR-4 ovarian 41.9% | SK-OV-3 ovarian 40.2% | IGROV1 ovarian 11.8% | HS 578T breast 20.7% | T-47D breast 62%
active: SR leukemia 4.82% | RPMI-8226 leukemia 9.25% | OVCAR-5 ovarian 0.79% | OVCAR-3 ovarian -0.827% | NCI/ADR-RES ovarian -64.9% | BT-549 breast -29.1% | MDA-MB-435 melanoma -26.5% | SW-620 colon 6.77% | MCF7 breast 4.42% | HCT-116 colon -5.78% | HCC-2998 colon 8.54% | KM12 colon 2.33% | MDA-MB-468 breast -14.5%

COc1ccc2[nH]cc(-c3cc4nc(-c5cn(C)c6ncc(Br)cc56)cc(N)n4n3)c2c1
active: SR leukemia -16.1% | RPMI-8226 leukemia -6.2% | OVCAR-8 ovarian -55.2% | OVCAR-5 ovarian -83.6% | OVCAR-4 ovarian -36.5% | SK-OV-3 ovarian -42.6% | IGROV1 ovarian -77.3% | OVCAR-3 ovarian -67.3% | HS 578T breast -27.8% | NCI/ADR-RES ovarian -44.8% | T-47D breast -62.7% | BT-549 breast -57.3% | MDA-MB-435 melanoma -61.6% | SW-620 colon -74.4% | MCF7 breast -59.7% | HCT-116 colon -95.9% | HCC-2998 colon -95% | KM12 colon -49.8% | MDA-MB-468 breast -83.1%

COc1ccc2ccccc2c1/C=C1\SC(=Nc2ccc(O)cc2)NC1=O
inactive: SR leukemia 20.8% | OVCAR-5 ovarian 10.3% | OVCAR-4 ovarian 56.2% | SK-OV-3 ovarian 29.6% | IGROV1 ovarian 11.3% | OVCAR-3 ovarian 35.5% | HS 578T breast 24.1% | T-47D breast 36.4% | MDA-MB-435 melanoma 10.9% | SW-620 colon 35.4% | KM12 colon 17.3%
active: RPMI-8226 leukemia -12.7% | OVCAR-8 ovarian 9.1% | NCI/ADR-RES ovarian -5.75% | BT-549 breast -22.6% | MCF7 breast 9.63% | HCT-116 colon 2.32%

COc1cc(/C=C/C(=O)c2cnn(-c3cc(=O)[nH]c4ccccc34)c2C)cc(OC)c1OC
inactive: OVCAR-4 ovarian 39.4% | HS 578T breast 35.5% | NCI/ADR-RES ovarian 42.2% | T-47D breast 10.7% | MDA-MB-435 melanoma 21.1% | SW-620 colon 24.4% | MCF7 breast 10.8%
active: SR leukemia -3.34% | RPMI-8226 leukemia -11.6% | OVCAR-8 ovarian -18.1% | OVCAR-5 ovarian -3.98% | SK-OV-3 ovarian 9.66% | IGROV1 ovarian 6.78% | OVCAR-3 ovarian 8.06% | BT-549 breast -4.19% | HCT-116 colon 5.92% | KM12 colon 4.79%
